Bioassay records from PubChem BioAssay.
A selection: hits, their analogues and other compounds. The true share with any hit is near 3.5%.
Pf apPOL inh = Pf-apPOL DNA polymerase inhibition. 210,000 tested, 0.25% active. inhibition, % at 10 µM. Recombinant Pf-apPOL, molecular beacon fluorescence, 1.5 h. AID 1794808
mHTT CaM bind = inhibitors of human mutant huntingtin-calmodulin interaction; P42858; AlphaScreen His-mHTT/GST-CaM binding, luminescence; inhibition, % at 15 µM; 190,000 tested, 3.6% active; AID 1671202;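 further: 0% = both proteins with DMSO and 100% = one protein alone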
* hit, by the source's call; i = inactive; · = not tested or not shown; ! = not confirmed by another sample. No stated cut-off is given here; in the data, active means inhibition above about 50%; inactive means the rest.

SMILES	Pf apPOL inh	mHTT CaM bind
COc1ccc2c(c1)C1(CCN(C(=O)Nc3ccccc3C)C1)C(=O)N2C (centres undefined)	-3.3	-4.5
O=c1oc2ccccc2c(O)c1C(c1cccnc1)c1c(O)c2ccccc2oc1=O	-3.5	6.7
CN1CCC2(Cl)CCCCC2C1 (centres undefined)	-11.3	·
Fc1ccc2c(c1)[C@@H]1C=CC[C@@H]1[C@H](c1cccnc1)N2	·	16.7
CN(C)c1ccc(CN2CC=C(c3ccc(F)cc3)CC2)cc1	3.0	51.7*
CCC(=O)N1N=C2C3CCN(CC3)C2C1c1ccc(OC)c(OC)c1 (centres undefined)	-6.2	-8.7
C=CCOc1ccc(CC2C(=O)N(C)C(=O)N(C)C2=O)cc1	-4.8	100.1*
Cc1ccccc1CN1CCN(c2ccccc2C)CC1	0.7	-39.9
CCOc1cc(/C=C2/C(=O)NC(=O)N(C)C2=O)cc([N+](=O)[O-])c1O	-0.9	2.0
Cc1nc2ccccc2nc1N1CCN(C)CC1	-3.3	2.7
CS(C)=C1C(=O)NC(=O)N(CCc2ccc(F)cc2)C1=O	-4.7	-1.4
CCOc1cc(C(c2c(O)c3ccccc3oc2=O)c2c(O)c3ccccc3oc2=O)ccc1O	-9.7	84.0*
CC1N=C(c2ccccc2)c2ccccc2N(CC(=O)Nc2ccc(F)c(Cl)c2)C1=O (centres undefined)	-19.2	66.0*
O=C(c1cc(-c2ccco2)[nH]n1)N1CC2CC(C1)c1cccc(=O)n1C2 (centres undefined)	-7.2	-11.6
CCN(CC)c1ccc(CC2C(=O)N(C)C(=O)N(C)C2=O)cc1	-1.4	56.7*
CCCCCCCCC1CCNC1=O (centres undefined)	·	-4.5
CCOc1cccc(CN2CCCCC2c2cccnc2)c1 (centres undefined)	-4.8	1.0
O=c1c2ccccc2nc(/C=C/c2cccc([N+](=O)[O-])c2)n1-c1ccccn1	91.0*!	2.0
O=C1C=CC(=O)c2c(O)cccc21	96.7*	·
COc1cc(C=C2C(=O)NC(=O)NC2=O)ccc1OCC(=O)O	-1.4	4.0
Cc1cccc(/C=C/c2nc3ccccc3c(=O)n2-c2cccc(O)c2)c1	-12.3	24.7
CNCCn1ccc2ccccc21	-17.4	6.0
Clc1ccc(CN2CCN(c3ccccc3)CC2)c(Cl)c1	-3.4	25.8
Cc1cccc(-n2c(/C=C3\C(=O)Nc4ccc(Br)cc43)nc3ccccc3c2=O)c1	-3.6	21.0
COc1cccc(C=C2Oc3cc(OC(=O)N(C)C)ccc3C2=O)c1	-0.5	10.6
SMILES	Pf apPOL inh	mHTT CaM bind
CC1N=C(c2ccccc2)c2ccccc2N(CC(=O)NCCc2ccccc2)C1=O (centres undefined)	-13.0	-3.0
COc1ccc(CN2C(=O)NC(=O)/C(=C/c3ccc(O)c(O)c3)C2=O)cc1	5.8	12.0
CN1CCCN(C(=O)c2nn(CCN3CCCCC3)c3ccccc23)CC1	-1.4	27.4
CC(C)(C)c1cc(C(C)(C)C)c2c(c1)C(O)(C(F)(F)F)C(=O)O2 (centres undefined)	10.4	·
Cc1cccc(N2CCN(CCc3ccccc3)CC2)c1C	-2.2	100.2*
O=C1c2ccccc2-c2c3c(cc4ccnc1c24)OCO3	77.0*	·
COc1cccc(-n2c(/C=C/c3ccc(O)c(O)c3)nc3ccccc3c2=O)c1	-4.2	69.6*
NCCc1c[nH]c2ccccc12	4.3	·
Cn1c(=O)c2c(c3ccccc31)NC(=S)NN=C2	·	97.2*
CN1C(=O)C(=Cc2cccn2-c2ccc(S(N)(=O)=O)cc2)C(=O)N(C)C1=O	-2.6	7.0
CC(C)c1ccc(CN2CCN(C)CC2)cc1	-22.4	-3.1
CN(C)c1ccc(CN2CCN(c3ccc(F)cc3)CC2)cc1	-3.9	37.6
CCOC(=O)c1ccc(-c2ccc(OC(=O)N(C)Cc3cccc(-c4ccncc4)c3)cc2)cc1	11.9	·
c1cnc2nc(N3CCNCC3)oc2c1	·	-2.8
